# Assay outcomes: PubChem BioAssay, National Center for Advancing Translational Sciences (NCATS)
# Rows were chosen to be rich in hits. Some 21% of all compounds tested hit in one or more screens of this group.
# CHX counter – counter-screen for Shiga toxin inhibitors: cycloheximide protein synthesis inhibition; 300,000 compounds, 12% hits; AID 2314; max response, %; cell reporter, cycloheximide protein synthesis inhibition counterscreen; in the data active = max response mostly above about 13%, no sharp cut-off; inactive = mostly below about 14%; also: read at 38.3 µM for the half of the compounds with a filed dose; 0% is about no effect
# Pf growth 48h – P. falciparum growth inhibition at 48 hours (one generation); P. falciparum luciferase growth in erythrocytes, 48 h; Potency, µM (doses to about 28.7 µM), without a hit: at the highest dose activity change, negative = inhibition, hits mostly inhibitors; 310,000 compounds, 5.9% hits; AID 504832; also: potency is read from the fitted curve at half-maximal effect; % is scaled to controls: 0 for no effect and ±100 for the full control effect
#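 Luciferase-expressing P. falciparum in infected erythrocytes (2% hematocrit, 0.1% parasitemia final) in RPMI 1640/0.5% Albumax were exposed to compound for 48 hours at 37 C, 5% CO2; growth read as luminescence.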
# Sm TGR inh – inhibitors of Schistosoma mansoni thioredoxin glutathione reductase | Q962Y6 | purified TGR, DTNB reduction, TNB absorbance 405 nm | Potency, µM (top dose mostly 114 µM), inactives show at the top dose activity change, negative = inhibition, actives largely listed as inhibitors | 360,000 compounds, 3% hits | AID 485364; also: potency is read from the fitted curve at half-maximal effect; % is scaled to controls: 0 for no effect and ±100 for the full control effect; nearly all actives have a fitted effect of over 60% in size
#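 TGR 20 nM + NADPH 100 uM (dispensed conc.), cpd preinc 15 min RT; start with NADPH (500 uM addition) then DTNB (15 mM addition). Kinetic TNB absorbance, 405 nm filter. Four-parameter Hill fit across titration.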
# Pf growth 96h – inhibits malaria parasite growth, 96 h | P. falciparum luciferase reporter growth, 96 h | Potency, µM (highest dose often 28.7 µM), inactives show at the top dose activity change, negative = inhibition, usual class: inhibitors | 320,000 compounds, 6.9% hits | AID 504834; also: potency is read from the fitted curve at half-maximal effect; % is scaled to controls: 0 for no effect and ±100 for the full control effect
#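 Cell-based qHTS: luciferase-tagged P. falciparum in erythrocytes (2% hematocrit, 0.05% parasitemia final) incubated with compounds for 96 hours, 37 C, 5% CO2; luciferase detection reagent then added and luminescence measured.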
# Shiga inhibitor – Shiga toxin inhibition; 290,000 compounds, 9.2% hits; inhibition, % at 38.7 µM; AID 2315; Vero cells, Shiga toxin protein synthesis inhibition reporter; in the data active = inhibition mostly above about 28%, no sharp cut-off; inactive = mostly below about 43%; also: 0% is about no effect
# NS1 inh – inhibitors of influenza NS1 protein function. AID 2326. Potency, µM (top dose mostly 46.1 µM), for the others: at the highest dose activity, positive = more growth. 270,000 compounds, 0.4% hits; calls by dose curve; also: potency is read from the fitted curve at half-maximal effect; actives are rising curves; nearly all actives have a fitted effect of over 50% in size
#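 OD600 was taken as the measure of yeast growth restored by compound in an NS1-expressing S. cerevisiae strain. Cells had been washed out of glucose medium and diluted 1:100 into galactose -URA medium, pH 6.0.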
# * = called active by the depositor; i = inactive; ? = inconclusive; · = not tested or not shown; [ ] = another dose, or the depositor's remark. Unless noted, calls follow the shape of the dose curve; as a rule, active = well fitted curve in the direction sought with a large enough effect; inconclusive = small, poorly fitted or top-dose-only effect, or another doubt; inactive = no such curve, though single readings can be large; an effect the other way counts as inactive or inconclusive.
SMILES,CHX counter,Pf growth 48h,Sm TGR inh,Pf growth 96h,Shiga inhibitor,NS1 inh
O=C(Cn1c(=O)c2c(ncn2Cc2ccccc2)n(Cc2ccccc2)c1=O)N1CCCC1,-3,?,-16%,?,12,8%
O=C(Nc1cccc(C(F)(F)F)c1)C1CCN(S(=O)(=O)c2ccc(N3CCCC3=O)cc2)CC1,6,?,15%,13µM*,9,?
COc1ccc(-c2cn3c(C)c(C(=O)Nc4cccc(C)n4)sc3n2)cc1,12*,?,2%,17%,-2,1%
Cc1cc(C)c(-c2cc(C(=O)Nc3c(C)n(C)n(-c4ccccc4)c3=O)[nH]n2)c(O)c1,-1,-10%,-2%,60%,-3,-4%
CCc1n[n+](CC(=O)c2ccccc2)c(N)s1,22*,266%,1%,64%,53,·
COc1cccc(NC(=O)CNC(=O)Cn2c(C)cc3ccccc3c2=O)c1,·,·,6%,·,·,·
Cc1ccccc1NC(=O)CSc1nnc(-c2cccs2)o1,·,·,-3%,·,·,·
N#CC1=C(SCC(=O)NCc2ccccc2)NC(=O)CC1c1ccco1 (centres undefined),-3,-9%,40µM*,17%,-1,-9%
CCOC(=O)C1=C(C)NC(=O)NC1c1ccc(-c2ccc(Cl)cc2)o1 (centres undefined),-3,8%,·,-18%,15,-5%
CCOC(=O)N1CCN(Cc2c(F)cccc2Cl)CC1,4,19%,12%,44%,1,-12%
CC1CCN(S(=O)(=O)c2cc(C(=O)N3CCN(c4ncccn4)CC3)ccc2Br)CC1,-3,?,5%,7.4µM*,-10,-13%
COc1ccc2c(c1)NC(c1ccc(N(C)C)cc1)c1cccn1-2 (centres undefined),25*,-18%,50µM*,?,79*,4%
CC1CCN(C(=O)COC(=O)c2cc3ccccc3cc2O)CC1,42*,33%,2%,19%,59,-68%
CCCNC(=O)C(Cc1cccc(OC)c1)NC(=O)c1ccc(C(C)(C)C)cc1 (centres undefined),·,?,5%,?,·,·
CCOc1ccc(NC(=O)c2ccc3c(c2)CCN3S(=O)(=O)c2ccc(Cl)cc2)cc1,·,·,-1%,·,·,·
COc1ccc(S(=O)(=O)N(CC(C)C)C2CCS(=O)(=O)C2)cc1OC (centres undefined),·,13%,1%,35%,·,·
CCC(=O)c1ccc(OC(=O)N2CCOCC2)cc1,23*,53%,6%,65%,33*,19%
COc1ccc(S(=O)(=O)Nc2ccc(S(=O)(=O)Nc3ccc(F)cc3)cc2)cc1C,-1,22%,-11%,-27%,1,25%
COc1ccc(CNC(=O)CN(C(=O)c2csnn2)c2ccc(C(C)=O)cc2)cc1,10,10µM*,-19%,0%,39,-1%
N/C(Cc1ccc([N+](=O)[O-])cc1)=N\OC(=O)CC1CCCCC1,-2,13µM*,-1%,?,-1,-52%
COP(=O)(OC)C(NC(=O)/C=C/c1ccccc1)C(Cl)(Cl)Cl (centres undefined),21,45%,5%,44%,55*,·
CCC[C@H](NC(C)=O)C(=O)N[C@H]1CC(=O)ONCCCC[C@@H](C(N)=O)NC(=O)[C@H](Cc2c[nH]c3ccccc23)NC(=O)[C@H](CCCN=C(N)N)NC(=O)[C@@H](Cc2ccc3ccccc3c2)NC(=O)[C@H](Cc2cnc[nH]2)NC1=O,-5,·,·,·,-12,·
O=C(Nc1c(Cl)cccc1Cl)c1cccc2c1C(=O)N(C1CCCCC1)C2,·,·,3%,·,·,·
NNC(=O)c1ccc(CSc2nc3ccccc3[nH]2)cc1,6,-19%,9%,?,32,10%
COc1ccc(-n2c(=O)n(Cc3ccccc3)c(=O)c3[nH]cnc32)cc1,12,10%,4%,?,-9,-2%
SMILES,CHX counter,Pf growth 48h,Sm TGR inh,Pf growth 96h,Shiga inhibitor,NS1 inh
O=C(Nc1ccc(Cl)cn1)c1ccc([N+](=O)[O-])o1,45*,?,·,11%,119*,-59%
CCOc1ccccc1C(=O)Nc1ccc(NC(=O)c2ccccc2)cc1,7,22%,-1%,13%,·,?
CCOC(=O)C1=C(C)NC(C)=C(C(=O)OCC)C1c1ccc(C)o1,1,?,?,?,-10,0%
COc1ccccc1CN(Cc1ccco1)S(=O)(=O)c1ccc(-n2cnnn2)c(OC)c1,-1,13µM*,-18%,?,-4,-32%
CNC(=O)/C(C#N)=C/c1c(N2CC(C)OC(C)C2)nc2ccccn2c1=O (centres undefined),-2,10%,3%,?,-14,-8%
Cc1ccsc1/C=C1\SC(=S)N(CC2CCCO2)C1=O (centres undefined),0,27%,·,1.3µM*,31,-2%
COc1ccccc1NC(=O)NNC(=O)c1ccc2ccccc2c1O,-3,25%,1%,43%,-11,?
O=C(COc1ccccc1Cl)N1CCc2ccccc21,41*,69%,-3%,5%,101*,-14%
COc1ccc(OCCSc2nnc(C)n2-c2ccccc2)cc1,-2,?,-1%,?,10,0%
CCOC(=O)/C(C#N)=C/c1cccc([N+](=O)[O-])c1,-2,30%,6%,8%,3,-2%
CCOc1cc(NC(=O)C2CC2)c(OCC)cc1NC(=O)c1ccccc1OCC,-4,5.9µM*,-1%,-20%,-7,-1%
CCCCNC(=O)CCn1c(=O)c2cccn2c2ccc(F)cc21,-4,-28%,4%,8%,-2,0%
Cc1cc(C)c(CN2CCC(n3nccc3NC(=O)CCOc3ccccc3)CC2)cc1C,-1,?,-10%,13µM*,2,-12%
CCOc1ccc(CNC(=O)NS(=O)(=O)c2ccc(OC)cc2)cc1,-3,15%,0%,2.9µM*,-13,-7%
CCN1CCCC1CNC(=O)CS(=O)(=O)Cc1nc(-c2ccccc2C)oc1C (centres undefined),-4,12µM*,-31%,-16%,8,-12%
O=C(c1ccccc1)N1CCCC(c2ccc(Cl)cc2)=N1,-2,15µM*,3%,9.3µM*,15,-53%
N#Cc1ccccc1S(=O)(=O)N1CCN(C(=O)[C@H](Cc2ccccc2)NC(=O)c2ccco2)CC1,·,?,-17%,?,·,·
CCOc1ccc(NC(=O)C/C(C)=N/NC(=O)c2cnccn2)cc1,22*,1%,-10%,-7%,32*,20%
O=C(/C=C/c1ccccc1Cl)NCc1ccccc1,29*,18%,4%,18%,51*,-5%
